How the values were obtained:
Assay in all cases: DAPPL (digital affinity profiling via proximity ligation, sequencing); 10 mM Tris-HCl pH 7.5, 50 mM NaCl, 1 mM DTT, 4% glycerol, room temperature, 30 min; GST-TFs on glutathione beads, 16-mer random dsDNA library, 0.1% formaldehyde crosslink after washing; high values mean tight binding
FLI1 = biological target: T1, FLI1 (Homo sapiens, UniProt Q01543 1-452); details: protein: recombinant; tags: N-terminal GST; dsDNA, one strand shown
T1 sequence: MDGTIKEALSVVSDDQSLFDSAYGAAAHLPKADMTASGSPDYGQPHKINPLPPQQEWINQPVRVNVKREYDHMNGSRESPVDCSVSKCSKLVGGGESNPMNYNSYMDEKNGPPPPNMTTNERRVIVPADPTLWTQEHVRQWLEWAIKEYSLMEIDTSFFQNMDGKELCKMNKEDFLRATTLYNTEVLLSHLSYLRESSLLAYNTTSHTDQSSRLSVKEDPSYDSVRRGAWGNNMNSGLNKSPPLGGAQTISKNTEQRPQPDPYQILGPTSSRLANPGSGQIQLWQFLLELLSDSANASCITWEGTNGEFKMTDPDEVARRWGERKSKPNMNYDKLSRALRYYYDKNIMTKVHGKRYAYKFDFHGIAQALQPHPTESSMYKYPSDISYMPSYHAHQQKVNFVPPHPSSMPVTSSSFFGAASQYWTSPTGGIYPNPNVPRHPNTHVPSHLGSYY
How it was run: (§1)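 Pools were built from human transcription factors expressed in yeast as GST fusions, captured on glutathione beads and DNA-barcoded, along with a tag-only sample. Incubation with 200 nmole of a 16-mer random double-stranded DNA library lasted 30 min at room temperature in Tris/NaCl/DTT/glycerol buffer, and was followed by washing, 0.1% formaldehyde crosslinking, proximity ligation, PCR amplification and Illumina NextSeq500 sequencing. Binding signal is the quotient of each hexamer's read frequency for a factor and its frequency for the tag-only sample.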

ELK1 = biological target: T2, ELK1 (Homo sapiens, UniProt P19419 1-428); details: protein: recombinant; tags: N-terminal GST; dsDNA, one strand shown
T2 sequence: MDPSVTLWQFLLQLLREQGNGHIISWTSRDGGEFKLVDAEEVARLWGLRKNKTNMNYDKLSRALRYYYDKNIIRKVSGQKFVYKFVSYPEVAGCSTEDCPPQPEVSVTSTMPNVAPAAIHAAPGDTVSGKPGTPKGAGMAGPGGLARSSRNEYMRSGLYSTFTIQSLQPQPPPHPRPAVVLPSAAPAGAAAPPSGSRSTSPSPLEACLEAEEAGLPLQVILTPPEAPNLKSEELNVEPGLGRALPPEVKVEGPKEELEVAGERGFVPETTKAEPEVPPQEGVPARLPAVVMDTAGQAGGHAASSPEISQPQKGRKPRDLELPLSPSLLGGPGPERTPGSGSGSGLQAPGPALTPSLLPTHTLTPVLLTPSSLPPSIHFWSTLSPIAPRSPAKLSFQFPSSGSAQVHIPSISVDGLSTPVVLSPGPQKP
How it was run: as §1

ELF1 = ELF1 (Homo sapiens, UniProt P32519 1-619); details: protein: recombinant; tags: N-terminal GST; dsDNA, one strand shown
ELF1, sequence (P32519 whole entry): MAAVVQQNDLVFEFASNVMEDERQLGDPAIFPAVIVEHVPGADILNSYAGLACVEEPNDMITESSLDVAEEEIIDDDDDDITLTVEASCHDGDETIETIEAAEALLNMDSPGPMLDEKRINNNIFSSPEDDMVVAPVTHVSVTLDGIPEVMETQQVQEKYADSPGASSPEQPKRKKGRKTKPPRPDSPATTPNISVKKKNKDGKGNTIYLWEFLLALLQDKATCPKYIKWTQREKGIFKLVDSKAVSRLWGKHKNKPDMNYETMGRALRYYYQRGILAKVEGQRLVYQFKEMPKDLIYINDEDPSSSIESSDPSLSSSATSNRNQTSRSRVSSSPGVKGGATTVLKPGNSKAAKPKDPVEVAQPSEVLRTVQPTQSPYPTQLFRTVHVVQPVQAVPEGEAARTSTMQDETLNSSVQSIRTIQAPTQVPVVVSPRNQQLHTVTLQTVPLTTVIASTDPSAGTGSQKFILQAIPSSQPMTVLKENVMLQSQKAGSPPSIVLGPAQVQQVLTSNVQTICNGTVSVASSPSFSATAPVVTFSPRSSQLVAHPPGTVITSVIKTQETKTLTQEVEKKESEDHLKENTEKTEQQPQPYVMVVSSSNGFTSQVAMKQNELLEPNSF
How it was run: as §1

SPI1 = SPI1 (Homo sapiens, UniProt P17947 1-270); details: protein: recombinant; tags: N-terminal GST; dsDNA, one strand shown
How it was run: as §1

SPIB = SPIB (Homo sapiens, UniProt Q01892 1-262); details: protein: recombinant; tags: N-terminal GST; dsDNA, one strand shown
SPIB, sequence (Q01892 whole entry): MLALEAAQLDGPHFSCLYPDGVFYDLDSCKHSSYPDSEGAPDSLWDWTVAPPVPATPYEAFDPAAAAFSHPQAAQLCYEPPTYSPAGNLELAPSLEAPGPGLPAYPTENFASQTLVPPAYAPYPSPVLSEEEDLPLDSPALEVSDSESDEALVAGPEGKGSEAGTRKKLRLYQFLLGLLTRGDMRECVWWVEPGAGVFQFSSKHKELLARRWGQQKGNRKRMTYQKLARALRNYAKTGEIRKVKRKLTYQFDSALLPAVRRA
How it was run: as §1

ELK3 = biological target: T3, ELK3 (Homo sapiens, UniProt P41970 1-407); details: protein: recombinant; tags: N-terminal GST; dsDNA, one strand shown
T3 sequence: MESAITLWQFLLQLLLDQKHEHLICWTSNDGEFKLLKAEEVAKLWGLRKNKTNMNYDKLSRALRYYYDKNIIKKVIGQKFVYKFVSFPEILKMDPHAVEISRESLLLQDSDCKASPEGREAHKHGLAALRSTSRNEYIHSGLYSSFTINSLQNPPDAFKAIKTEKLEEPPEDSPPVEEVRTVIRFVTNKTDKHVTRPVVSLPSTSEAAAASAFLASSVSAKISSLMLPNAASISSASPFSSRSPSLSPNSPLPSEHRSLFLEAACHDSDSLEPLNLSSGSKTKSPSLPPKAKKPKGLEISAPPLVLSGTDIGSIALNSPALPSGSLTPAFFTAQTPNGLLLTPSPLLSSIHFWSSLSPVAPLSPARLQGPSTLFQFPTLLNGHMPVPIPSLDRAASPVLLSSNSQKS
How it was run: as §1

FEV = biological target: T4, FEV (Homo sapiens, UniProt Q99581 1-238); details: protein: recombinant; tags: N-terminal GST; dsDNA, one strand shown
T4 sequence: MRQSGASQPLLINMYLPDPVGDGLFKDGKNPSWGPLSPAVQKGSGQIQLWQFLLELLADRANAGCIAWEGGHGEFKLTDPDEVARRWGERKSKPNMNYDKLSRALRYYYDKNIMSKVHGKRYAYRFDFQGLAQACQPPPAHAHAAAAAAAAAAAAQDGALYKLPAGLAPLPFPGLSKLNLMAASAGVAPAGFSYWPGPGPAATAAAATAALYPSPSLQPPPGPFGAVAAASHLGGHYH
How it was run: as §1

ETV5 = ETV5 (Homo sapiens, UniProt P41161 1-510); details: protein: recombinant; tags: N-terminal GST; dsDNA, one strand shown
ETV5, sequence (P41161 whole entry): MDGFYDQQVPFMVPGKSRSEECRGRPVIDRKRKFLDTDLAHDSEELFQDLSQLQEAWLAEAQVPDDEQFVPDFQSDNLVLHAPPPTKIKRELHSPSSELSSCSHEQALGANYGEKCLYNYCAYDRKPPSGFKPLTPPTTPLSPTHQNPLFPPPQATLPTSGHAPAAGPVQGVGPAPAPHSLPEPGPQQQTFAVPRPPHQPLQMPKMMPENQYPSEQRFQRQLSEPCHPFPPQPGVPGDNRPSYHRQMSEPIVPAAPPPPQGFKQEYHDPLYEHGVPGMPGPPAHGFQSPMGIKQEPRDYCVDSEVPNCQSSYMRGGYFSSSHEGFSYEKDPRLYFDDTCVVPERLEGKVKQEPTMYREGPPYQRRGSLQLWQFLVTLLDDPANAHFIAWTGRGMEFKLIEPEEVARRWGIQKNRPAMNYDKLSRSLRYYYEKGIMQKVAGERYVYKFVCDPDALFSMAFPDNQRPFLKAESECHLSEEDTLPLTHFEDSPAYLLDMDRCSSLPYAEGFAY
How it was run: as §1

HSF1 = HSF1 (Homo sapiens, UniProt Q00613 1-529); details: protein: recombinant; tags: N-terminal GST; chain copies: 3; dsDNA, one strand shown
HSF1, sequence (Q00613 whole entry): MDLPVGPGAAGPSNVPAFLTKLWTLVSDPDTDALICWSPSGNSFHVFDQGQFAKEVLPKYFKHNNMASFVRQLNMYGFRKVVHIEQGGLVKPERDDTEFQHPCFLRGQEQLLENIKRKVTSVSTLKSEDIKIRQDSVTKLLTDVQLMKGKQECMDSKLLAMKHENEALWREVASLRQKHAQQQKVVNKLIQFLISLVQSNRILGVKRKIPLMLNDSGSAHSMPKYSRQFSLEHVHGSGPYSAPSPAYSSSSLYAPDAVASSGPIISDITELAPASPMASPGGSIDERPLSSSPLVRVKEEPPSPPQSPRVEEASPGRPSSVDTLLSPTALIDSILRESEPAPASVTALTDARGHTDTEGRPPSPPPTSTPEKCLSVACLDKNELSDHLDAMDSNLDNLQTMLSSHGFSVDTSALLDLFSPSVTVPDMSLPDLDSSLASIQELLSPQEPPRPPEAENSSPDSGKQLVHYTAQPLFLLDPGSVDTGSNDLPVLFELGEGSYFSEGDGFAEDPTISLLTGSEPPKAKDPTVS
How it was run: as §1

SPIC = biological target: T5, SPIC (Homo sapiens, UniProt Q8N5J4 1-248); details: protein: recombinant; tags: N-terminal GST; dsDNA, one strand shown
T5 sequence: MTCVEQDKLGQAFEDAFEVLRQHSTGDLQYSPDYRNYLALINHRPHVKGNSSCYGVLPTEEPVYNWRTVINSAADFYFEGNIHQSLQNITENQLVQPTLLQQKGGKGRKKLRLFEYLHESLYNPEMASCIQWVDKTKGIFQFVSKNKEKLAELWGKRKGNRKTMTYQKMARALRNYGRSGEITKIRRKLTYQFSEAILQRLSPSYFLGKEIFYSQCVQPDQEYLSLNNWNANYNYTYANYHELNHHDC
How it was run: as §1

ELF4 = ELF4 (Homo sapiens, UniProt Q99607 1-663); details: protein: recombinant; tags: N-terminal GST; dsDNA, one strand shown
ELF4, sequence (Q99607 whole entry): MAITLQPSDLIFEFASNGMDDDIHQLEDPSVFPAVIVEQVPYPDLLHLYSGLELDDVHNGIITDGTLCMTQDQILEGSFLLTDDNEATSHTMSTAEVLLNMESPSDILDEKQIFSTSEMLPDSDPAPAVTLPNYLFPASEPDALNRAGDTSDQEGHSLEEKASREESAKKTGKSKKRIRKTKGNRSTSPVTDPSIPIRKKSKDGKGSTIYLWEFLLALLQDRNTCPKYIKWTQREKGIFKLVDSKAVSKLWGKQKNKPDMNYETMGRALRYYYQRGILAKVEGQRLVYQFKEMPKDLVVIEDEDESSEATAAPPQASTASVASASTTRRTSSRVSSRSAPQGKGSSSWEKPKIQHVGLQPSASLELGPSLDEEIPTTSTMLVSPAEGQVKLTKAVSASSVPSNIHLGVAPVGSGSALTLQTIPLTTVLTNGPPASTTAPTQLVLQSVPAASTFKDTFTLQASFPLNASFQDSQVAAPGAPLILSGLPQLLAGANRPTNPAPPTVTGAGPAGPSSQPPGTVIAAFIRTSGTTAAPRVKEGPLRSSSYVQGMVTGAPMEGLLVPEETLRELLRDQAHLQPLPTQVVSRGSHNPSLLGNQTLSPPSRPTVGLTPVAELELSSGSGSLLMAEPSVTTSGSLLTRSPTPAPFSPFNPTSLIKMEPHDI
How it was run: as §1

ELK4 = biological target: T6, ELK4 (Homo sapiens, UniProt P28324-2 1-405); details: protein: recombinant; tags: N-terminal GST; dsDNA, one strand shown
T6 sequence: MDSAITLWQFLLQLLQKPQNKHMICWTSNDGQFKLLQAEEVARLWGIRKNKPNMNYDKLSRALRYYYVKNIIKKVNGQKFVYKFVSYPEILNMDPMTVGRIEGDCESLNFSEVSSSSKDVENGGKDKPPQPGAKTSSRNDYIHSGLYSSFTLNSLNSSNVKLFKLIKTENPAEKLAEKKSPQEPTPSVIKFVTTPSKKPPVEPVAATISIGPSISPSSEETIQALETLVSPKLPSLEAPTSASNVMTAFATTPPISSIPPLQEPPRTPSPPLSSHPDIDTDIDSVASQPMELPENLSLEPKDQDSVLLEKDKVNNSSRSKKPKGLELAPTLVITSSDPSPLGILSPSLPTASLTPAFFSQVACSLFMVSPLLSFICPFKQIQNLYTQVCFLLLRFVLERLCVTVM
How it was run: as §1

ETV2 = biological target: T7, ETV2 (Homo sapiens, UniProt O00321 1-342); details: protein: recombinant; tags: N-terminal GST; dsDNA, one strand shown
T7 sequence: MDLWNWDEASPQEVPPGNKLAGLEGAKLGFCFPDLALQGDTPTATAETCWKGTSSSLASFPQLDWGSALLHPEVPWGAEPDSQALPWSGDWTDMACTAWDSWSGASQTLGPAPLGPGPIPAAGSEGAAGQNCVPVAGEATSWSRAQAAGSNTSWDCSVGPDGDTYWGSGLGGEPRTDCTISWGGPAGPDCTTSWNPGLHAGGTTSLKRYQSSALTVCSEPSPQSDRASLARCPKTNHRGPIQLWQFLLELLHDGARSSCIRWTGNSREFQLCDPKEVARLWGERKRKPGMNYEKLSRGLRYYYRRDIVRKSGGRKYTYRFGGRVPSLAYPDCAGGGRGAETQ
How it was run: as §1

ELF3 = biological target: T8, ELF3 (Homo sapiens, UniProt P78545 1-371); details: protein: recombinant; tags: N-terminal GST; dsDNA, one strand shown
T8 sequence: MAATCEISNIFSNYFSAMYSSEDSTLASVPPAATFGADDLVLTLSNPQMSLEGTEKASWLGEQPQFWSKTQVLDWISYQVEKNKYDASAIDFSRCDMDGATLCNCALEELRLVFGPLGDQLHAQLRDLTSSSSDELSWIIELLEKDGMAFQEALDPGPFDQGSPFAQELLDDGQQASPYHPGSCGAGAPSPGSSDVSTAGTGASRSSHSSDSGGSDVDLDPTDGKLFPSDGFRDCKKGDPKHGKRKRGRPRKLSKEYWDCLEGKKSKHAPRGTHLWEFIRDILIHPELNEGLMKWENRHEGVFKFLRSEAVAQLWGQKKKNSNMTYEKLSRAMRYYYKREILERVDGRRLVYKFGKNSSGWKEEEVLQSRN
How it was run: as §1

CRX = CRX (Homo sapiens, UniProt O43186 1-299); details: protein: recombinant; tags: N-terminal GST; dsDNA, one strand shown
CRX, sequence (O43186 whole entry): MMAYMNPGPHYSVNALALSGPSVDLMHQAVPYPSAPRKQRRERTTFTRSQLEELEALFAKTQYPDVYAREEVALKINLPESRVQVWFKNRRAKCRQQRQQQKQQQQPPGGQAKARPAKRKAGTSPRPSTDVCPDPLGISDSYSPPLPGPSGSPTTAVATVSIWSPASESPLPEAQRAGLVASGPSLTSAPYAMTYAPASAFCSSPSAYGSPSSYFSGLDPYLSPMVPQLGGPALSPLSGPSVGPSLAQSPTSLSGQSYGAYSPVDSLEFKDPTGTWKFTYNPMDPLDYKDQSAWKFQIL
How it was run: as §1

ETV1 = ETV1 (Homo sapiens, UniProt P50549 1-477); details: protein: recombinant; tags: N-terminal GST; dsDNA, one strand shown
ETV1, sequence (P50549 whole entry): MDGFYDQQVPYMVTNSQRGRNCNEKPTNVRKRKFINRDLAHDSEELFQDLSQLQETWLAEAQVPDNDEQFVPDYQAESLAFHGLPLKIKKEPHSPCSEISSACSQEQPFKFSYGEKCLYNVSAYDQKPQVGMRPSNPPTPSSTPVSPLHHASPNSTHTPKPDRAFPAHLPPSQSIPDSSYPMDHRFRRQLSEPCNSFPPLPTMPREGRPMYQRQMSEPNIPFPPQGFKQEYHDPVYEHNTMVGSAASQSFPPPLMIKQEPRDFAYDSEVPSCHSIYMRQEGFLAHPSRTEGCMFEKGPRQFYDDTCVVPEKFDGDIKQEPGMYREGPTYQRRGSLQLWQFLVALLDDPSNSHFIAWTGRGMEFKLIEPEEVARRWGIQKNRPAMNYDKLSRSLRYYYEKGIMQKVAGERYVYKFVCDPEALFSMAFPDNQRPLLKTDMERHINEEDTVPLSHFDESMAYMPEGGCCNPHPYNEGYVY
How it was run: as §1

Sequence: TTCCAG
- binding signal (FLI1): 1.03 fold enrichment (6-mer frequency, TF over GST control)
- binding signal (ELK1): 1.02 fold enrichment (6-mer frequency, TF over GST control)
- binding signal (ELF1): 1.02 fold enrichment (6-mer frequency, TF over GST control)
- binding signal (SPI1): 1.05 fold enrichment (6-mer frequency, TF over GST control)
- binding signal (SPIB): 1.1 fold enrichment (6-mer frequency, TF over GST control)
- binding signal (ELK3): 1.07 fold enrichment (6-mer frequency, TF over GST control)
- binding signal (FEV): 1.05 fold enrichment (6-mer frequency, TF over GST control)
- binding signal (ETV5): 1.06 fold enrichment (6-mer frequency, TF over GST control)
- binding signal (HSF1): 3.69 fold enrichment (6-mer frequency, TF over GST control)
- binding signal (SPIC): 1.02 fold enrichment (6-mer frequency, TF over GST control)
- binding signal (ELF4): 1.17 fold enrichment (6-mer frequency, TF over GST control)
- binding signal (ELK4): 1.15 fold enrichment (6-mer frequency, TF over GST control)
- binding signal (ETV2): 1.12 fold enrichment (6-mer frequency, TF over GST control)
- binding signal (ELF3): 1.05 fold enrichment (6-mer frequency, TF over GST control)
- binding signal (CRX): 1.68 fold enrichment (6-mer frequency, TF over GST control)
- binding signal (ETV1): 1.05 fold enrichment (6-mer frequency, TF over GST control)

Reference: paper PMC7862700, “An all-to-all approach to the identification of sequence-specific readers for epigenetic DNA modifications on cytosine”
